From PubChem BioAssay (NCATS)
Records with an inconclusive call do not appear. Activity calls are given as the source filed them. Calls come from the whole dose curve; as a rule, active = well fitted curve in the direction sought with a large enough effect; inconclusive = small, poorly fitted or top-dose-only effect, or another doubt; inactive = no such curve, though single readings can be large; an effect the other way counts as inactive or inconclusive.

Experiments:
[1] = qHTS of pediatric cancer cell lines to identify multiple opportunities for drug repurposing: Primary screen for Rh41 cells (AID 1347108); note: nearly all actives have a fitted effect of over 70% in size
Summary of the method: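 Phenotypic viability qHTS, 48 h compound exposure, CellTiter-Glo luminescence read-out; multi-concentration dosing so that potency and efficacy derive directly from the primary screen's curves.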

[2] = qHTS of pediatric cancer cell lines to identify multiple opportunities for drug repurposing: Confirmatory screen for NB1643 cells (AID 1347109); note: nearly all actives have a fitted effect of over 45% in size
Summary of the method: (§1)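 Viability after 48 h compound treatment at 37C, 500-1,000 cells/well, read as ATP luminescence with CellTiter-Glo. Primary screens used 11-point (MIPE, 0.78 nM-46 µM) or 8-point (NPC, 0.59 nM-46 µM) final concentrations; follow-up screens used 11-point dilutions.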

[3] = qHTS of pediatric cancer cell lines to identify multiple opportunities for drug repurposing: Confirmatory screen for A673 cells (AID 1347110); note: nearly all actives have a fitted effect of over 65% in size
Summary of the method: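 Viability was read as ATP luminescence (CellTiter-Glo) after 48 h of compound exposure at 37 C in A673 cells seeded at 500-1,000/well. Titrations reached 46 uM final, with 11 points in the confirmatory screen. Concentration-response curves were fitted directly.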

[4] = qHTS of pediatric cancer cell lines to identify multiple opportunities for drug repurposing: Confirmatory screen for SK-N-MC cells (AID 1347111);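 note: cells exposed to compound for 48 h before the readout; nearly all actives have a fitted effect of over 70% in size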
Summary of the method: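 SK-N-MC cells at 500-1,000 cells/well in growth media were pre-incubated 5 h, then exposed to compounds at 11-point dilutions for 48 h at 37 degrees C, 5% CO2. Viability was read as CellTiter-Glo luminescence.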

[5] = qHTS of pediatric cancer cell lines to identify multiple opportunities for drug repurposing: Confirmatory screen for BT-12 cells (AID 1347112); note: nearly all actives have a fitted effect of over 55% in size
Summary of the method: as §1

[6] = qHTS of pediatric cancer cell lines to identify multiple opportunities for drug repurposing: Confirmatory screen for LAN-5 cells (AID 1347113); note: nearly all actives have a fitted effect of over 65% in size
Summary of the method: as §1

[7] = qHTS of pediatric cancer cell lines to identify multiple opportunities for drug repurposing: Confirmatory screen for DAOY cells (AID 1347114); note: nearly all actives have a fitted effect of over 65% in size
Summary of the method: (§2)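 Viability measured as metabolically active cells via CellTiter-Glo luminescence following 48 hours of compound exposure, 11-point dilutions in confirmatory testing. 500-1,000 cells/well plated 5 hours before dosing; controls were DMSO and 2.3 µM bortezomib.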

[8] = qHTS of pediatric cancer cell lines to identify multiple opportunities for drug repurposing: Confirmatory screen for NB-EBc1 cells (AID 1347115); note: nearly all actives have a fitted effect of over 45% in size
Summary of the method: as §1

[9] = qHTS of pediatric cancer cell lines to identify multiple opportunities for drug repurposing: Confirmatory screen for SJ-GBM2 cells (AID 1347116); note: nearly all actives have a fitted effect of over 60% in size
Summary of the method: as §2
Potency is the fitted concentration of half-maximal effect.

SMILES: O=C(C=Cc1cccc(S(=O)(=O)Nc2ccccc2)c1)NO
- Potency [1]: 6790 nM (active)
- Potency [2]: 1350 nM (active)
- Potency [3]: 6030 nM (active)
- Potency [4]: 1510 nM (active)
- Potency [5]: 38000 nM (active)
- Potency [6]: 1700 nM (active)
- Potency [7]: 19100 nM (active)
- Potency [8]: 2140 nM (active)
- Potency [9]: 2140 nM (active)

SMILES: Cc1cc(N2CCOCC2)cc2[nH]c(-c3c(NC[C@@H](O)c4cccc(Cl)c4)cc[nH]c3=O)nc12
- Potency [1]: 296 nM (active)
- Potency [2]: 827 nM (active)
- Potency [3]: 1170 nM (active)
- Potency [4]: 737 nM (active)
- Potency [6]: 1170 nM (active)
- Potency [7]: 3290 nM (active)
- Potency [8]: 1170 nM (active)
- Potency [9]: 369 nM (active)

SMILES: CC[C@H]1CN2CCc3cc(OC)c(OC)cc3[C@H]2C[C@@H]1C[C@@H]1NCCc2cc(OC)c(OC)cc21
- Potency [1]: 4690 nM (active)
- Potency [2]: 1850 nM (active)
- Potency [4]: 293 nM (active)
- Potency [5]: 261 nM (active)
- Potency [6]: 165 nM (active)
- Potency [7]: 3690 nM (active)
- Potency [8]: 657 nM (active)
- Potency [9]: 522 nM (active)

SMILES: COc1ccc(OC)c(-c2nnc3ccc(-c4ccc(OC)c(O[C@@H]5CCOC5)c4)nn23)c1
- Potency [1]: 20900 nM (active)
- Potency [2]: 5220 nM (active)
- Potency [3]: 10400 nM (active)
- Potency [4]: 4650 nM (active)
- Potency [5]: inactive

SMILES: CC[C@@]1(O)C(=O)OCc2c1cc1n(c2=O)Cc2cc3cc(O)ccc3nc2-1
- Potency [1]: 469 nM (active)
- Potency [2]: 73.7 nM (active)
- Potency [4]: 13.1 nM (active)
- Potency [5]: 827 nM (active)
- Potency [6]: 41.4 nM (active)
- Potency [7]: 657 nM (active)
- Potency [8]: 16.5 nM (active)

SMILES: CN(C)Cc1c(C(=O)NCCOc2ccc(C(=O)NO)cc2)oc2ccccc12
- Potency [1]: 1480 nM (active)
- Potency [2]: 465 nM (active)
- Potency [3]: 1310 nM (active)
- Potency [4]: 585 nM (active)
- Potency [5]: 8270 nM (active)
- Potency [6]: 928 nM (active)
- Potency [7]: 2610 nM (active)
- Potency [8]: 1850 nM (active)
- Potency [9]: 1470 nM (active)

SMILES: Cc1[nH]c2ccccc2c1CCNCc1ccc(C=CC(=O)NO)cc1
- Potency [1]: 235 nM (active)
- Potency [2]: 117 nM (active)
- Potency [3]: 329 nM (active)
- Potency [4]: 82.7 nM (active)
- Potency [5]: 737 nM (active)
- Potency [6]: 261 nM (active)
- Potency [8]: 369 nM (active)
- Potency [9]: inactive

SMILES: CCC[C@H](NC(=O)C(C#N)=Cc1cccc(Br)n1)c1ccccc1
- Potency [1]: 14800 nM (active)
